# D2 ag-1 = activates the human D2 dopamine receptor; HEK293 T-REx D2 cells, calcium flux agonist mode; activation, % at 2 µM; actives 0.53% (n = 340,000); AID 485358;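 active = activation over 3 SD above normal in the single-dose calcium agonist read, cut at about 30% in these data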; also: 0% is about no effect
# Target sequence (P14416 whole entry, looked up): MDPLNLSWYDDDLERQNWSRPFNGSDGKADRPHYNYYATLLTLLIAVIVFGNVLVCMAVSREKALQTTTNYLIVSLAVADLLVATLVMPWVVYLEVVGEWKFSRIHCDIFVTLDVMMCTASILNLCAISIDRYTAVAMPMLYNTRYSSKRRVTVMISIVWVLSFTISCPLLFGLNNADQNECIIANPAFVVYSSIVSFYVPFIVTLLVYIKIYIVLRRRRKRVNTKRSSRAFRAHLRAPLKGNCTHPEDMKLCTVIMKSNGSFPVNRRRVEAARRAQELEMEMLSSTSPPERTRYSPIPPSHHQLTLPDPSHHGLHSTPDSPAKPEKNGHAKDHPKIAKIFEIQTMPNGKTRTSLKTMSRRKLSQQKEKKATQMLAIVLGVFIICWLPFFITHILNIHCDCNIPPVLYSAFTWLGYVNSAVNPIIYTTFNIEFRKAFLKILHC
#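 HEK293 Trex D2 cells, tetracycline-induced, o/n 30 C 5% CO2; no-wash Ca dye, RT 30–90 min; 10-cycle baseline, 23 nl cpd added, kinetic Ca read 180 s; agonist hits = positive Ca response.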
# D2 ag-2 = activates the human D2 dopamine receptor; DiscoveRx PathHunter D2 beta-arrestin, luminescence, 90 min; 100% = 57 uM dopamine signal; activation, % (concentration not given with the values); actives 0.084% (n = 360,000); in the data active = activation above about 40%; inconclusive = between about 15% and that limit
#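 Agonist mode: compounds alone added to overnight-plated D2 PathHunter cells for 90 min at 37 C, with 57 uM final dopamine (EC100) defining full response. Beta-arrestin recruitment detected by chemiluminescent reagent, read after 1 h at ambient temperature.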
# D2 antag = antagonists of human D2 dopamine receptor; P14416; HEK293 TREx D2 cells, calcium flux, dopamine EC80; inhibition, % at 10 µM; actives 2% (n = 340,000); AID 485344; in the data active = inhibition above about 30%; inactive = below that, where a call was filed; also: 0% is about no effect
#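 Dopamine at EC80 is the agonist stimulus; test compounds precede it by 180 s. Calcium flux read kinetically in a force-coupled, inducible HEK293 T-REx D2 cell line.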
# D2 PAM-1 = positively modulates the human D2 dopamine receptor allosterically; P14416; HEK293 T-REx D2, calcium flux, EC20 dopamine potentiation; potentiation, % at 10 µM; actives 0.34% (n = 340,000); AID 485347;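 active = potentiation over 3 SD above the plate norm, cut at about 30% in these data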; also: 0% is about no effect
#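 Using a no-wash calcium dye in inducible, force-coupled HEK293 Trex cells expressing D2, we tracked fluorescence each second for 180 s after compound, then for 180 s after EC20 dopamine to detect augmented signalling.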
# D2 PAM-2 = positive allosteric modulators of human D2 dopamine receptor; P14416; DiscoveRx D2 beta-arrestin cells, luminescence, 90 min; 100% = 57 uM dopamine signal; potentiation, % (concentration not given with the values); actives 0.23% (n = 360,000); in the data active = potentiation above about 50%; inconclusive = mostly about 30% to 49%
#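 PathHunter D2 cells, attached overnight at 37 deg C, received compound in DMSO plus dopamine at EC20 (50 nM final) for 90 min at 37 deg C. Beta-arrestin recruitment was read as luminescence after 1 h with detection reagent at ambient temperature.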
# Numbers without * were called inactive; ? = inconclusive; . = no result shown; ! = repeats disagree. Rows were chosen to be rich in hits. Some 2.4% of all compounds tested hit in one or more screens of this group.
SMILES,D2 ag-1,D2 ag-2,D2 antag,D2 PAM-1,D2 PAM-2
Cc1cccc(-n2c(C)nc3cc(C(=O)NC4CCCCCC4)ccc32)c1,1,.,.,11,.
CN(C)CC/C=C1\c2cc(F)ccc2CSc2ccccc21,0,-4,37*,-25,-52
O=C(c1ccccc1Cl)N1CCN(Cc2ccc3c(c2)OCO3)CC1,-2,-3,-6,10,-3
COc1cc(Cl)cc2c1Sc1ccccc1/C2=C/CCN(C)C,-2,-4,63*,-23,-34
COc1ccc(Cl)cc1Nc1nc(C)cc(=O)[nH]1,0,2,74*,-28,-33
COc1ccc(NC(=O)CC2SC(N3CCOCC3)=NC2=O)c(OC)c1 (configuration not stated),.,2,.,.,-5
CCN1CCCC1CNC(=O)c1cc2c(OC)c(OC)c(OC)cc2[nH]1 (configuration not stated),0,0,83*,-23,-13
COc1ccc(C)cc1NS(=O)(=O)c1ccc2c(c1)CCCN2C(C)=O,1,.,.,0,.
Cc1onc(-c2ccccc2)c1C(=O)N(CC(C)C)c1c(N)n(CC(C)C)c(=O)[nH]c1=O,.,-2,.,30*,-4
Cc1ccc(NC(=O)C(C)OC(=O)/C=C/c2ccccc2)cc1S(=O)(=O)N1CCOCC1 (configuration not stated),0,-3,1,41*,-4
Cc1ccc(C(=O)N/N=C\c2ccccc2[N+](=O)[O-])cn1,-1,-6,-4,.,-9
CCC(Cn1nnc2ccccc2c1=O)NC(=O)Nc1ccc(C)c(C)c1 (configuration not stated),-1,.,.,0,.
CCOC(=O)c1ccc(NC(=O)c2ccc(=O)n(Cc3cccc(C)c3)c2)cc1,0,.,.,1,.
Cc1cc(O)c2c(c1)C(=O)c1cc(O)cc(O)c1C2=O,.,-5,.,.,-4
CCOC(=O)c1cc(C)n(CC2CCC(C(=O)Nc3ccc(C)cc3)CC2)c1C (configuration not stated),0,.,.,-2,.
Cc1nc2ccc(NC(=O)c3cc([N+](=O)[O-])cc([N+](=O)[O-])c3Cl)cc2s1,0,12,-13,-3,63*
Cc1csc(SCC(=O)Nc2cccc3nsnc23)n1,1,0,33*,4,-4
O=S(=O)(c1ccccc1)N1CCN(S(=O)(=O)N2CCCCC2)CC1,-1,2,38*,9,-5
N#C/C(=C/c1ccncc1)c1nc2ccccc2s1,30*,8,4,-2,-7
CCSc1nnc(NC(=O)c2c(-c3ccccc3Cl)noc2C)s1,1,-3,109*,15,23
CN1/C(=C\C=C(C#N)C#N)C(C)(C)c2ccccc21,6,1,24,2,0
CCCOc1ccccc1N/C(N)=N/c1nc(C)cc(C)n1,1,0,31*,-8,-10
Cc1ccccc1OCC(O)Cn1c(=N)n(CCN2CCOCC2)c2ccccc21 (configuration not stated),-2,-2,-14,40*,-12
COc1cc(NC(=O)c2cc(-c3ccco3)on2)cc(OC)c1OC,-2,-2,33*,-19,-16
CC(C)NC(=O)CSc1nc2ccccc2c(=O)n1Cc1ccc(C(=O)NC(C)C)cc1,-2,.,.,-4,.
SMILES,D2 ag-1,D2 ag-2,D2 antag,D2 PAM-1,D2 PAM-2
Cc1ccc(C(=O)NC(=S)Nc2ccc3[nH]c(=O)[nH]c3c2)cc1,-1,1,46*,3,-12
CCOC(=O)CNC(=O)c1ccc2c(c1)OCCO2,0,-2,-3,-7,-3
O=C(Nc1cccc(Cl)c1)c1cc(S(=O)(=O)N2CCOCC2)cs1,0,1,35*,-14,-20
Cc1ccc(C2(C)NC(=O)N(CC(=O)Nc3ccc(S(=O)(=O)Nc4nccs4)cc3)C2=O)cc1 (configuration not stated),-1,3,-1,31*,4
Cc1ncc(COC(=O)C(C)C)c2cc(C(=O)Nc3ccccc3C(F)(F)F)c(=O)oc12,1,.,.,11,.
O=C(c1ccc(N2CCOCC2)c([N+](=O)[O-])c1)N1CCN(c2ccccc2)CC1,.,-4,.,.,-2
CCOc1ccccc1-c1noc(CSc2nnc(-c3ccccc3)n2-c2ccc(OC)cc2)n1,0,.,.,-5,.
C(=N\Nc1nc2ccccc2s1)/c1cccs1,1,1,37*,-3,3
COc1cccc(O)c1CN1CCCC(C(=O)c2cccc(C(F)(F)F)c2)C1 (configuration not stated),1,-1,49*,-23,-14
O=C(O)c1ccc(Cl)c(NC(=S)NC(=O)c2cccc(COc3ccccc3)c2)c1,-1,2,36*,12,-4
COc1ccc2c(c1)C(C)CC(C)(C)N2C(=O)CSc1nc2ccccc2s1 (configuration not stated),0,-4,14,-6,17
Nc1cc(=O)nc(SCC(=O)Nc2ccc(F)cc2)n1-c1cccc(Cl)c1,.,.,.,0,.
OC1(c2ccc(Cl)cc2)CCN(Cc2cn[nH]c2-c2ccccc2)CC1,0,3,84*,-22,-14
COc1ccccc1N1CCN(c2ccc(NC(=O)c3ccc(C)cc3)cc2C(=O)O)CC1,.,.,.,4,.
CCOc1ccc(NC(=O)c2cccc3c(=O)c4c([nH]c23)CCCC4)cc1,2,.,.,-3,.
NC(=O)CSc1ncc2c(n1)-c1ccccc1N(Cc1cccc(F)c1)S2(=O)=O,0,.,.,6,.
COc1cccc(Cn2c(C)c(CNCc3cccc(C)c3)c(C(=O)O)c2C)c1,-1,.,.,13,.
O=C(c1cccc(F)c1)N1CCN(C(=O)C(c2ccccc2)c2ccccc2)CC1,-3,9,31*,.,-4
CC(C)CNC(=O)COC(=O)c1ccc([N+](=O)[O-])cc1Cl,-1,3,-6,0,57*
COc1ccccc1CNC(=O)CCc1c(C)c2cc3c(C)coc3cc2oc1=O,-1,.,.,2,.
CCCN1C(=O)/C(=C/c2c(N3CCNC(=O)C3CC(=O)OC)nc3c(C)cccn3c2=O)SC1=S (configuration not stated),55*,.,43*,-12,.
Cc1cccc(N2CCN(C(=O)C3CCCN(S(=O)(=O)c4cccc5nsnc45)C3)CC2)c1C (configuration not stated),-1,.,.,17,.
CCOC(=O)c1[nH]c(C)c(C(=O)N2CCOCC2)c1C,1,0,3,3,-1
COc1cc2c(C(=O)N(C)c3cc(Cl)ccc3OC)cn(CC(C)C)c(=O)c2cc1OC,1,.,.,-13,.
CCN1CCN(C(c2ccc(F)cc2)c2c(O)cc(C)n(CCOC)c2=O)CC1 (configuration not stated),.,.,.,13,.

# Assay outcomes as filed in PubChem.
